Measurements from PubChem BioAssay AID1159580 (chemical genetic matrix, 2015).
Out of some 5,500 compounds screened, about 2,000 (36%) were called active. Not shown: some 18% with an inconclusive outcome. Cut-off read from the data, not from the text of the source: active = normalized growth mostly below about 0.91 (no sharp cut-off); inconclusive = no clear call, values can overlap the other calls; inactive = mostly above about 0.92. The list shows a part of the results.

Experiment: chemical genetic growth profiling, strain panel (AID 1159580);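 note: tested at 20 µM; growth read once vehicle control cultures reached saturation at 30 °C; 1 = growth at the plate median or of vehicle wells; lower values mean less growth of the strain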
Conditions: growth OD
[1] = S. cerevisiae deletion strains, locus YDL101C, strain DUN1, active compounds read low
[2] = S. cerevisiae deletion strains, locus YHR030C, strain SLT2, active compounds read low

Measured: normalized growth

C/C(=N/NC(N)=S)c1ccccn1
inactive: S. cerevisiae deletion strains, locus YAR019C, strain CDC15, active compounds read low 0.962 | S. cerevisiae deletion strains, locus YBL105C, strain PKC1, active compounds read low 0.98 | S. cerevisiae deletion strains, locus YBR135W, strain CKS1, active compounds read low 0.971 | S. cerevisiae deletion strains, locus YBR136W, strain MEC1, active compounds read low 0.962 | S. cerevisiae deletion strains, locus YBR160W, strain CDC28, active compounds read low 0.985 | S. cerevisiae deletion strains, locus YDL017W, strain CDC7, active compounds read low 0.987 | S. cerevisiae deletion strains, locus YDL028C, strain MPS1, active compounds read low 0.97 | [1] 0.982 | S. cerevisiae deletion strains, locus YDL108W, strain KIN28, active compounds read low 0.97 | S. cerevisiae deletion strains, locus YDL132W, strain cdc53, active compounds read low 0.949 | S. cerevisiae deletion strains, locus YDL214C, strain PRR2, active compounds read low 0.932 | S. cerevisiae deletion strains, locus YDR052C, strain DBF4, active compounds read low 0.963 | S. cerevisiae deletion strains, locus YDR054C, strain cdc34, active compounds read low 0.944 | S. cerevisiae deletion strains, locus YDR226W, strain ADK1, active compounds read low 0.971 | S. cerevisiae deletion strains, locus YDR477W, strain SNF1, active compounds read low 0.878 | S. cerevisiae deletion strains, locus YER123W, strain YCK3, active compounds read low 0.874 | S. cerevisiae deletion strains, locus YER133W, strain GLC7, active compounds read low 0.889 | S. cerevisiae deletion strains, locus YFL009W, strain cdc4, active compounds read low 0.939 | S. cerevisiae deletion strains, locus YFL029C, strain CAK1, active compounds read low 0.945 | S. cerevisiae deletion strains, locus YFR003C, strain YPI1, active compounds read low 0.985 | S. cerevisiae deletion strains, locus YFR019W, strain FAB1, active compounds read low 0.908 | S. cerevisiae deletion strains, locus YFR028C, strain CDC14, active compounds read low 0.962 | S. cerevisiae deletion strains, locus YGR040W, strain KSS1, active compounds read low 0.875 | S. cerevisiae deletion strains, locus YGR052W, strain FMP48, active compounds read low 0.951 | S. cerevisiae deletion strains, locus YGR092W, strain DBF2, active compounds read low 0.833 | [2] 0.861 | S. cerevisiae deletion strains, locus YHR079C, strain IRE1, active compounds read low 0.779 | S. cerevisiae deletion strains, locus YHR082C, strain KSP1, active compounds read low 0.932 | S. cerevisiae deletion strains, locus YHR205W, strain SCH9, active compounds read low 0.957 | S. cerevisiae deletion strains, locus YIL147C, strain SLN1, active compounds read low 0.958 | S. cerevisiae deletion strains, locus YJL095W, strain BCK1, active compounds read low 0.871 | S. cerevisiae deletion strains, locus YJL128C, strain PBS2, active compounds read low 0.975 | S. cerevisiae deletion strains, locus YJL157C, strain FAR1, active compounds read low 0.88 | S. cerevisiae deletion strains, locus YJR016C, strain ILV3, active compounds read low 0.967 | S. cerevisiae deletion strains, locus YJR066W, strain TOR1 (second series), active compounds read low 0.874 | S. cerevisiae deletion strains, locus YJR066W, strain TOR1, active compounds read low 0.881 | S. cerevisiae deletion strains, locus YKL048C, strain ELM1, active compounds read low 0.941 | S. cerevisiae deletion strains, locus YKL067W, strain YNK1, active compounds read low 0.951 | S. cerevisiae deletion strains, locus YKL101W, strain HSL1, active compounds read low 0.91 | S. cerevisiae deletion strains, locus YKL193C, strain SDS22, active compounds read low 0.971 | S. cerevisiae deletion strains, locus YKL203C, strain TOR2, active compounds read low 0.9 | S. cerevisiae deletion strains, locus YLR113W, strain HOG1, active compounds read low 0.93 | S. cerevisiae deletion strains, locus YLR133W, strain CKI1, active compounds read low 0.911 | S. cerevisiae deletion strains, locus YLR403W, strain SFP1, active compounds read low 0.843 | S. cerevisiae deletion strains, locus YML070W, strain DAK1, active compounds read low 0.918 | S. cerevisiae deletion strains, locus YMR001C, strain CDC5, active compounds read low 0.967 | S. cerevisiae deletion strains, locus YMR205C, strain PFK2 (second series), active compounds read low 0.945 | S. cerevisiae deletion strains, locus YMR277W, strain FCP1, active compounds read low 0.978 | S. cerevisiae deletion strains, locus YNL006W, strain LST8, active compounds read low 0.988 | S. cerevisiae deletion strains, locus YNL020C, strain ARK1, active compounds read low 0.917 | S. cerevisiae deletion strains, locus YNL161W, strain CBK1, active compounds read low 0.978 | S. cerevisiae deletion strains, locus YNL183C, strain NPR1, active compounds read low 0.895 | S. cerevisiae deletion strains, locus YNL207W, strain RIO2, active compounds read low 0.936 | S. cerevisiae deletion strains, locus YNL222W, strain SSU72, active compounds read low 0.977 | S. cerevisiae deletion strains, locus YNL307C, strain MCK1 (second series), active compounds read low 0.862 | S. cerevisiae deletion strains, locus YOL078W, strain AVO1, active compounds read low 0.964 | S. cerevisiae deletion strains, locus YOL136C, strain PFK27, active compounds read low 0.957 | S. cerevisiae deletion strains, locus YOR061W, strain CKA2, active compounds read low 0.891 | S. cerevisiae deletion strains, locus YOR119C, strain RIO1, active compounds read low 0.906 | S. cerevisiae deletion strains, locus YOR231W, strain MKK1, active compounds read low 0.875 | S. cerevisiae deletion strains, locus YOR329C, strain SCD5, active compounds read low 0.968 | S. cerevisiae deletion strains, locus YPL031C, strain PHO85, active compounds read low 0.863 | S. cerevisiae deletion strains, locus YPL153C, strain RAD53, active compounds read low 0.828 | S. cerevisiae deletion strains, locus YPL204W, strain HRR25, active compounds read low 0.85 | S. cerevisiae deletion strains, locus YPL209C, strain IPL1, active compounds read low 0.98 | S. cerevisiae deletion strains, locus YPL256C, strain CLN2, active compounds read low 0.951 | S. cerevisiae deletion strains, locus YPR025C, strain CCL1, active compounds read low 0.975 | S. cerevisiae deletion strains, locus YPR106W, strain ISR1, active compounds read low 0.984 | S. cerevisiae deletion strains, locus YPR111W, strain DBF20, active compounds read low 0.983 | S. cerevisiae deletion strains, strain NNK1, active compounds read low 0.993 | S. cerevisiae deletion strains, strain TSCII, active compounds read low 0.975

CNC(=S)NN=C(N)c1ccccn1
active: S. cerevisiae deletion strains, locus YKL190W, strain CNB1, active compounds read low 0.521 | S. cerevisiae deletion strains, locus YLR039C, strain RIC1, active compounds read low 0.519 | S. cerevisiae deletion strains, locus YLR085C, strain ARP6, active compounds read low 0.484 | S. cerevisiae deletion strains, locus YLR262C, strain YPT6, active compounds read low 0.698 | S. cerevisiae deletion strains, locus YML094W, strain GIM5, active compounds read low 0.831 | S. cerevisiae deletion strains, locus YMR307W, strain GAS1, active compounds read low 0.525 | S. cerevisiae deletion strains, locus YNL298W, strain CLA4 (second series), active compounds read low 0.75 | S. cerevisiae deletion strains, locus YNR030W, strain Alg12, active compounds read low 0.669 | S. cerevisiae deletion strains, locus YOL006C, strain TOP1, active compounds read low 0.167 | S. cerevisiae deletion strains, locus YPL241C, strain CIN2, active compounds read low 0.682 | S. cerevisiae strains, strain wild type, active compounds read low 0.64
inactive: S. cerevisiae deletion strains, locus YAL013W, strain DEP1, active compounds read low 1.02 | S. cerevisiae deletion strains, locus YBR229C, strain ROT2, active compounds read low 1.02 | [1] 0.972 | S. cerevisiae deletion strains, locus YDL134C, strain PPH21, active compounds read low 0.963 | S. cerevisiae deletion strains, locus YDR150W, strain NUM1, active compounds read low 1.04 | S. cerevisiae deletion strains, locus YEL061C, strain CIN8, active compounds read low 0.93 | S. cerevisiae deletion strains, locus YGR078C, strain PAC10, active compounds read low 1.01 | [2] 0.786 | S. cerevisiae deletion strains, locus YHR087W, strain rtc3, active compounds read low 1.05 | S. cerevisiae deletion strains, locus YJL187C, strain SWE1, active compounds read low 1.01 | S. cerevisiae deletion strains, locus YJR043C, strain POL32, active compounds read low 1.01 | S. cerevisiae deletion strains, locus YJR075W, strain HOC1, active compounds read low 1.01 | S. cerevisiae deletion strains, locus YLR058C, strain SHM2 (second series), active compounds read low 1.01 | S. cerevisiae deletion strains, locus YMR219W, strain ESC1, active compounds read low 1.01 | S. cerevisiae deletion strains, locus YMR263W, strain SAP30, active compounds read low 1.01 | S. cerevisiae deletion strains, locus YNL153C, strain GIM3, active compounds read low 0.989 | S. cerevisiae deletion strains, locus YNL322C, strain KRE1, active compounds read low 1.04 | S. cerevisiae deletion strains, locus YPL055C, strain LGE1, active compounds read low 1.03 | S. cerevisiae deletion strains, locus YPR135W, strain CTF4, active compounds read low 0.7
